Results taken from PubChem BioAssay (NCATS).
Where “and” joins values, the source holds several entries; their conditions need not be identical. Equal values may be shown once. Results filed as inconclusive are left out. More than one record can exist for a structure, and the calls need not agree. Calls of active or inactive are those of the source. The call rests on the fitted dose curve; in most records, active means well fitted curve in the direction sought with a large enough effect; inconclusive means small, poorly fitted or top-dose-only effect, or another doubt; inactive means no such curve, though single readings can be large; an effect the other way counts as inactive or inconclusive.

Legend:
[1] = Viability qHTS for spleen associated tyrosine kinase inhibitor (SYKi) naive MV4-11 cells (AID 1963823); details: MV4-11 AML viability, CellTiter-Glo luminescence, 72 h; series mostly up to 45 µM; further: nearly all actives have a fitted effect of over 40% in size
How it was run: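 Luminescence from CellTiter-Glo, developed 10 min at room temperature, gave viability of MV4-11 cells never exposed to SYK inhibitor. Cells (500/well) had been incubated with compounds for 72 hr under standard culture conditions.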

[2] = Viability qHTS for spleen associated tyrosine kinase inhibitor (SYKi) drug resistant MV4-11 cells (AID 1963824); details: SYKi-resistant MV4-11 viability, CellTiter-Glo, 72 h; series mostly up to 45 µM; further: nearly all actives have a fitted effect of over 35% in size
How it was run: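 SYK inhibitor-resistant MV4-11 AML cells, 500 per well, added to predispensed compounds and incubated 72 hr at 37 C, 5% CO2. Viability measured by CellTiter-Glo luminescence after 10 min at room temperature.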

[3] = Cellular viability qHTS for adrenocortical cancer (ACC) cell line SW-13 (AID 1963989); details: SW-13 ACC cells viability, CellTiter-Glo, 48 h; activity (max response): stronger effect = lower value; further: nearly all actives have a fitted effect of over 65% in size;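 on activity (max response): cells grown in serum-free medium with ITS supplement; on the % scale 0 is the no-effect control and ±100 the full control effect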
How it was run: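 Viability was read as CellTiter-Glo luminescence after 48 h compound treatment (up to 46 uM final) of SW-13 cells grown serum-free; titration curves were fit with a four-parameter logistic model to give IC50 and efficacy.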

[4] = Cellular viability qHTS for adrenocortical cancer (ACC) cell line NCI-H295R (AID 1963990); details: CellTiter-Glo ATP luminescence, 48 h; series mostly up to 46.1 µM; further: nearly all actives have a fitted effect of over 60% in size
How it was run: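 CellTiter-Glo ATP luminescence, read 48 h after compound addition, measured viability of NCI-H295R adrenocortical cells grown serum-free with ITS. Final concentrations spanned up to 46 uM. Data normalized to DMSO and doxorubicin, fitted for IC50 and maximal response.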
Potency means the concentration at half of the fitted maximal effect.

COCCOC(=O)N1CCN(S(=O)(=O)c2cc(F)c(Oc3ccc(Cl)cc3)c(F)c2)C(C(=O)NO)C1 (configuration not stated)
active: Potency [1] 5.9 µM | Potency [2] 5.9 µM | Potency [3] 5.01 µM | Potency [4] 2.82 µM

CC(=O)Nc1ccc(OCCOCCOc2ccc(NC(C)=O)cc2)cc1
inactive: Potency [1] | Potency [2] | activity (max response) [3] -7.42% | Potency [4]

c1ccc2sc(SSc3nc4ccccc4s3)nc2c1
inactive: Potency [1] | Potency [2] | activity (max response) [3] -16.2% | Potency [4]

CSc1ccc(C(=O)c2[nH]c(=O)[nH]c2C)cc1
inactive: Potency [1] | Potency [2] | activity (max response) [3] 15.3% | Potency [4]

CN1[C@@H]2CCC[C@H]1CC(NC(=O)c1nn(C)c3ccccc13)C2 (some centres not stated)
inactive: Potency [1] | Potency [2] | activity (max response) [3] 2.83% | Potency [4]

CC(/C=C/C(=O)NO)=C\[C@@H](C)C(=O)c1ccc(N(C)C)cc1
active: Potency [1] 326 nM and 296 nM | Potency [2] 259 nM and 332 nM | Potency [3] 6.31 µM | Potency [4] 3.98 µM

COCCOc1cnc2ccn([C@H](C)c3nnc4c(F)cc(-c5cnn(C)c5)cn34)c(=O)c2c1
inactive: Potency [1] | Potency [2] | activity (max response) [3] -16.1% | Potency [4]

Cc1c(CN2CCC(Nc3ncnc4sc(CC(F)(F)F)cc34)CC2)ccc2c1cc(C#N)n2Cc1cn[nH]c1
active: Potency [1] 0.525 µM | Potency [2] 0.468 µM | Potency [3] 4.47 µM | Potency [4] 6.31 µM

CN1CCN(Cc2ccc(Nc3ncc(Cl)c(Nc4ccccc4S(=O)(=O)N(C)C)n3)cc2)CC1
active: Potency [1] 0.006 µM | Potency [2] 0.0096 µM | Potency [3] 0.75 µM | Potency [4] 0.237 µM

C/C=C/C[C@@H](C)C(=O)[C@H]1C(=O)N[C@@H](C(C)C)C(=O)N(C)CC(=O)N(C)[C@@H](CC(C)C)C(=O)N[C@@H](C(C)C)C(=O)N(C)[C@@H](CC(C)C)C(=O)N[C@@H](C)C(=O)N[C@H](C)C(=O)N(C)[C@@H](CC(C)C)C(=O)N(C)[C@@H](CC(C)C)C(=O)N(C)[C@@H](C(C)C)C(=O)N1C
active: Potency [1] 6.45 µM | Potency [2] 4.07 µM
inactive: activity (max response) [3] 4.11% | Potency [4]

CCNC(=O)NCc1cccc(Cl)c1
inactive: Potency [1] | Potency [2] | activity (max response) [3] -4.81% | Potency [4]

C=C1/C(=C\C=C2/CCC[C@]3(C)[C@@H]([C@H](C)CCCC(C)(C)O)CC[C@@H]23)C[C@@H](O)C[C@@H]1O
active: Potency [1] 0.0186 µM | Potency [2] 1.48 µM | Potency [3] 28.2 µM | Potency [4] 25.1 µM

CC(=O)O[C@]1(C(C)=O)CC[C@H]2[C@@H]3C=C(C)C4=CC(=O)CC[C@]4(C)[C@H]3CC[C@@]21C
active: Potency [2] 14.8 µM
inactive: activity (max response) [3] 8.88% and -22.2% | Potency [4]
inactive and 16.6 µM (active): Potency [1]

Cc1ccc2cc(-c3c(C)ccc(C(=O)c4c(-c5ccccc5)n(C)n(-c5ccccc5)c4=O)c3N)ccc2n1
active: Potency [1] 4.61 µM | Potency [2] 9.34 µM
inactive: activity (max response) [3] -12.9% | Potency [4]

CCN(CC)CCOC(=O)C1(c2ccccc2)CCCC1
inactive: Potency [1] | Potency [2] | activity (max response) [3] 8.5% | Potency [4]

CNCC(O)c1ccc(O)c(O)c1 (configuration not stated)
inactive: Potency [1] | Potency [2] | activity (max response) [3] 4.94% | Potency [4]

CC(=O)N[C@@H](CC(C)C)C(=O)O
inactive: Potency [1] | Potency [2] | activity (max response) [3] 7.87% | Potency [4]

O=C(CCN1CCN(CCO)CC1)N1c2ccccc2Sc2ccc(C(F)(F)F)cc21
inactive: Potency [1] | Potency [2] | activity (max response) [3] -5.01% | Potency [4]

CC(C)C[C@H](NC(=O)[C@H](Cc1ccccc1)NC(=O)OCc1ccccc1)C(=O)C=O
inactive: activity (max response) [3] -18.6% | Potency [4]
active: Potency [1] 23.5 µM | Potency [2] 20.9 µM

C=CC(=O)Nc1ccc2ncnc(Nc3cccc(Br)c3)c2c1
active: Potency [1] 2.59 µM | Potency [2] 2.31 µM | Potency [3] 1.26 µM | Potency [4] 4.47 µM

CCCNC(C)C(=O)Nc1c(C)csc1C(=O)OC (configuration not stated)
inactive: Potency [1] | Potency [2] | activity (max response) [3] 8.19% | Potency [4]

CN(C(=O)c1c(O)c2ccccc2n(C)c1=O)c1ccccc1
11.9 µM (active) and inactive: Potency [2]
inactive: Potency [1] | activity (max response) [3] 3.23% and -16.1% | Potency [4]

CC1(C)CN(C(=O)c2ccc(-c3cccc4nc(NC(=O)C5CC5)nn34)cc2)C1
inactive: activity (max response) [3] 2.66% | Potency [4]
active: Potency [1] 6.61 µM | Potency [2] 16.4 µM
